Measured values published in PubChem BioAssay (NCATS).
“And” between values parts separate entries of the source, which are not always exact repeats. Equal entries are not always repeated. Inconclusive results are not listed. The source made the active and inactive calls. Calls come from the whole dose curve; as a rule, active = well fitted curve in the direction sought with a large enough effect; inconclusive = small, poorly fitted or top-dose-only effect, or another doubt; inactive = no such curve, though single readings can be large; an effect the other way counts as inactive or inconclusive.

How the values were obtained:
[1] = target: Cytochrome P450 3A7 (Homo sapiens) (UniProt P24462); assay: Cytochrome P450 family 3 subfamily A member 7 (CYP3A7) small molecule antagonists: luciferase biochemical qHTS assay (AID 1963596); note: % is set by controls: 0 for no effect and ±100 for the full control effect; nearly all actives have a fitted effect of over 40% in size
Chain of Cytochrome P450 3A7 (Homo sapiens) (P24462 whole entry, looked up): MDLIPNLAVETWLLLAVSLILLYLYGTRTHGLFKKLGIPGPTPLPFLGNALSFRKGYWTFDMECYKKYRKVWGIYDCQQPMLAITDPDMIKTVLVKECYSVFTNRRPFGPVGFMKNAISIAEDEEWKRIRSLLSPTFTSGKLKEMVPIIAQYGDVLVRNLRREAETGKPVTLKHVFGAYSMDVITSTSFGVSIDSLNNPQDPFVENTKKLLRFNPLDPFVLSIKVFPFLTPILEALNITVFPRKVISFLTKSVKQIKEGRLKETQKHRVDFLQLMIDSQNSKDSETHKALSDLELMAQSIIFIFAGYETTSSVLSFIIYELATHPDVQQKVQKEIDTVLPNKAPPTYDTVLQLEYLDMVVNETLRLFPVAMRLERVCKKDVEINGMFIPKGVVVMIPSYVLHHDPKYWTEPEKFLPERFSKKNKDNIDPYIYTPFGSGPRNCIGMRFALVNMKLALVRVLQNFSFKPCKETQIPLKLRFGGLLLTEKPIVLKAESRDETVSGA
Outline: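 Luminescence from luciferin released by CYP3A7 from a proluciferin substrate, read 20 min after detection reagent. Compound and enzyme-substrate mix sat 10 min before NADPH regeneration solution; reaction ran 1 h at room temperature.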

[2] = Quantitative highthroughput screen to assess conditional lethalithy of NOMO1 cells grown in RPMI1640 with untreated serum (RPMI+s) (AID 1963876);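 note: 100% = DMSO wells and 0% = empty wells without cells; nearly all actives have a fitted effect of over 35% in size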
Outline: (§1)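 Each medium arm—HPLM with 10% dialyzed FBS, or RPMI1640 with 5 mM glucose and 10% untreated or dialyzed FBS—was screened against an 11-point, 3-fold compound titration for 48 h at 37 °C, with CellTiter-Glo luminescence as endpoint.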

[3] = Quantitative highthroughput screen to assess conditional lethalithy of NOMO1 cells grown in RPMI1640 with dialyzed fetal bovine serum (RPMI+ds) (AID 1963877);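 note: series mostly up to about 46 µM; 100% = DMSO control wells and 0% = empty wells; nearly all actives have a fitted effect of over 30% in size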
Outline: as §1

[4] = Quantitative highthroughput screen to assess conditional lethalithy of NOMO1 cells grown in Human Plasma-Like Medium with dialyzed fetal bovine serum (HPLM+ds) (AID 1963878);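 note: 100% = DMSO wells and 0% = empty wells on each plate; nearly all actives have a fitted effect of over 35% in size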
Outline: as §1

[5] = Quantitative highthroughput screen to assess conditional lethalithy of P12 Ichikawa cells grown in Human Plasma-Like Medium with dialyzed fetal bovine serum (HPLM+ds) (AID 1963879); settings: Potency: viability; note: series mostly up to about 46 µM; nearly all actives have a fitted effect of over 35% in size
Outline: as §1

[6] = Quantitative highthroughput screen to assess conditional lethalithy of P12 Ichikawa cells grown in RPMI1640 with dialyzed fetal bovine serum (RPMI+ds) (AID 1963880); settings: Potency: P12-Ichikawa viability;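 note: 100% = DMSO wells and 0% = empty wells on each plate; nearly all actives have a fitted effect of over 35% in size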
Outline: as §1

[7] = Quantitative highthroughput screen to assess conditional lethalithy of P12 Ichikawa cells grown in RPMI1640 with untreated serum (RPMI+s) (AID 1963881); settings: Potency: viability
Outline: as §1

[8] = Quantitative highthroughput screen to assess conditional lethalithy of SEM cells grown in Human Plasma-Like Medium with dialyzed fetal bovine serum (HPLM+ds) (AID 1963882); note: nearly all actives have a fitted effect of over 35% in size; note: potency is the fitted concentration of half-maximal effect; for viability: series mostly up to about 46 µM
Outline: as §1

[9] = Quantitative highthroughput screen to assess conditional lethalithy of SEM cells grown in RPMI1640 with unreated serum (RPMI+s) (AID 1963883)
Outline: as §1

[10] = Quantitative highthroughput screen to assess conditional lethalithy of SEM cells grown in RPMI1640 with dialyzed fetal bovine serum (RPMI+ds) (AID 1963884); note: nearly all actives have a fitted effect of over 35% in size; note: potency is the fitted concentration of half-maximal effect;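 for viability: series mostly up to about 46 µM; 100% = DMSO control wells and 0% = empty wells without cells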
Outline: as §1

[11] = Viability qHTS for spleen associated tyrosine kinase inhibitor (SYKi) drug resistant MV4-11 cells (AID 1963824); note: nearly all actives have a fitted effect of over 35% in size; note: potency is the fitted concentration of half-maximal effect
Outline: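 SYK-inhibitor-resistant MV4-11 AML cells were seeded at 500 per well onto compound and cultured 72 hours (37 °C, 5% CO2). CellTiter-Glo was then added, and after 10 min at room temperature, luminescence gave viability.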

[12] = Cellular viability qHTS for adrenocortical cancer (ACC) cell line SW-13 (AID 1963989); settings: SW-13 ACC cells viability, CellTiter-Glo, 48 h; activity (max response): hits give low values; note: nearly all actives have a fitted effect of over 65% in size; note: potency is the fitted concentration of half-maximal effect;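 for activity (max response): cells grown in serum-free medium with ITS supplement; % is set by controls: 0 for no effect and ±100 for the full control effect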
Outline: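 Luminescent ATP read-out (CellTiter-Glo, 20 min at room temperature) measured metabolically competent SW-13 cells after 48 h compound treatment. Final concentrations spanned up to 46 uM; bortezomib served as positive control.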

[13] = Cellular viability qHTS for adrenocortical cancer (ACC) cell line NCI-H295R (AID 1963990); note: nearly all actives have a fitted effect of over 60% in size; note: potency is the fitted concentration of half-maximal effect
Outline: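 IC50 and maximal efficacy derive from four-parameter logistic modelling of titration curves, with reads scaled between DMSO-only wells (0%) and doxorubicin hydrochloride (100% inhibition). Compounds spanned up to 46 uM over 48 h.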

CCN(CC)CC#CCOC(=O)C(O)(c1ccccc1)C1CCCCC1 (centres undefined)
inactive: Potency [1] | Potency [2] | Potency [3] | Potency [4] | Potency [5] | Potency [6] | Potency [7] | Potency [8] | Potency [9] | Potency [10]

Clc1ccccc1-c1nc(-c2ccncc2)no1
inactive: Potency [1] | activity (max response) [12] -7.1% | Potency [13]
active: Potency [11] 11900 nM

O=C(NCC(=O)N1CCCC1)Nc1ccc2cnccc2c1
inactive: Potency [1] | activity (max response) [12] -10.6% | Potency [13]
active: Potency [11] 8200 nM

C[C@@H](O)[C@H]1C(=O)N2C(C(=O)O)=C(SCCN=CN)C[C@H]12
inactive: Potency [1] | Potency [11] | activity (max response) [12] -5.98% | Potency [13]

NNc1nncc2ccccc12
inactive: Potency [1] | Potency [2] | Potency [3] | Potency [4] | Potency [5] | Potency [6] | Potency [7] | Potency [8] | activity (max response) [12] 12.3% and -11.3% | Potency [13]

CCOc1cc2ncc(C#N)c(Nc3ccc(F)c(Cl)c3)c2cc1NC(=O)/C=C/CN(C)C
inactive: Potency [1]
active: Potency [11] 235 nM | Potency [12] 631 nM | Potency [13] 3550 nM

Cc1cccc(Oc2cnc(=O)[nH]c2)c1
inactive: Potency [1] | Potency [11] | activity (max response) [12] 6.68% | Potency [13]

CCCCCCCCCCCCCC(=O)OC(C)C
inactive: Potency [1] | Potency [11] | Potency [13]

CCS(=O)(=O)c1ccc(OC)c(C(=O)OC)c1
inactive: Potency [1] | Potency [11] | Potency [13]

Cn1ncc(Cl)c1-c1cc(C(=O)NC(CN)Cc2ccc(F)c(F)c2)oc1Cl (centres undefined)
inactive: Potency [1]
active: Potency [11] 4680 nM | Potency [13] 3160 nM

CC(=O)N1C[C@H](O)C[C@H]1C(=O)O
inactive: Potency [1] | Potency [11] | activity (max response) [12] 0.891% | Potency [13]

CCn1cc(C(=O)O)c(=O)c2cc(F)c(N3CCNC(C)C3)c(F)c21 (centres undefined)
inactive: Potency [1] | Potency [2] | Potency [3] | Potency [4] | Potency [5] | Potency [6] | Potency [7] | Potency [8] | Potency [9] | Potency [10] | activity (max response) [12] -4.05% and -10.4% | Potency [13]

CN1CCN(N)CC1
inactive: Potency [1] | Potency [11] | activity (max response) [12] -3.26% | Potency [13]

Nc1ccn(C2CO[C@H](CO)O2)c(=O)n1 (some centres undefined)
inactive: Potency [1] | Potency [2] | Potency [3] | Potency [4] | Potency [5] | Potency [6] | Potency [7] | Potency [8] | Potency [9] | Potency [10]

CCCOC(=O)c1ccc(O)cc1
active: Potency [11] 86.3 nM
inactive: Potency [1] | Potency [13]

Cc1cc(C)c(NC(=O)CN(CC(=O)O)CC(=O)O)c(C)c1Br
inactive: Potency [1] | Potency [11] | Potency [13]

C[C@H]1O[C@@H](O[C@H]2CC[C@@]3(C)[C@H](CC[C@@H]4[C@@H]3C[C@@H](O)[C@]3(C)[C@@H](C5=CC(=O)OC5)CC[C@]43O)C2)C[C@H](O)[C@@H]1O[C@H]1C[C@H](O)[C@H](O[C@H]2C[C@H](O)[C@H](O[C@@H]3O[C@H](CO)[C@@H](O)[C@H](O)[C@H]3O)[C@@H](C)O2)[C@@H](C)O1
active: Potency [11] 133 nM | Potency [12] 82 nM | Potency [13] 164 nM
inactive: Potency [1]

COc1ccc(C(Cl)=C(c2ccc(OC)cc2)c2ccc(OC)cc2)cc1
inactive: Potency [1] | Potency [11] | Potency [13]

CCNC(=O)Nc1ccc(Oc2ncnc(N)c2C=NOC)cc1Cl
active: Potency [8] 1050 nM | Potency [10] 935 nM
inactive: Potency [1] | Potency [2] | Potency [3] | Potency [4] | Potency [5] | Potency [6] | Potency [7]

C[C@@H]1CCC[C@H](C)N1CCCC(O)(c1ccccc1)c1ccccn1 (some centres undefined)
inactive: Potency [1] | Potency [11] | activity (max response) [12] -5.41% | Potency [13]

CC1(C)OC[C@@H](COC(=O)CCc2ccc(OC[C@@H](O)CNCCNC(=O)N3CCOCC3)cc2)O1
inactive: Potency [1] | Potency [11] | activity (max response) [12] -0.309% | Potency [13]

O=c1[nH]cnc2nc[nH]c12
inactive: Potency [1] | Potency [11] | Potency [13]

CC(=O)N(CC(=O)N(C)C)c1ccccc1
inactive: Potency [1] | Potency [11] | activity (max response) [12] -5.65% | Potency [13]

O=C(O)c1ccc(OCCN2CCCCC2)cc1
inactive: Potency [1] | Potency [11] | Potency [13]

C[C@H]1O[C@H](O[C@H]2[C@H](O)[C@@H](O)[C@@H](O[C@H]3[C@H](O)[C@@H](O)[C@H](O)O[C@@H]3CO)O[C@@H]2CO)[C@H](O)[C@@H](O)[C@@H]1N[C@H]1C=C(CO)[C@@H](O)[C@H](O)[C@H]1O
inactive: Potency [1] | Potency [11] | activity (max response) [12] -2.85% | Potency [13]

CC(=O)O[C@H]1C[C@@H]2CC[C@@H]3[C@H](CC[C@@]4(C)[C@H]3C[C@H]([N+]3(C)CCCCC3)[C@@H]4OC(C)=O)[C@@]2(C)C[C@@H]1N1CCCCC1
inactive: Potency [1] | Potency [11] | Potency [13]

CC(C)NC(=O)c1ccc(C=O)cc1
inactive: Potency [1] | Potency [11] | Potency [13]

O=c1c(-c2ccc(O)cc2)coc2cc(OC3O[C@H](CO)[C@H](O)[C@H](O)[C@H]3O)cc(O)c12 (some centres undefined)
inactive: Potency [1] | Potency [2] | Potency [3] | Potency [4] | Potency [5] | Potency [6] | Potency [7] | Potency [8] | Potency [9] | Potency [10]
